Assay results as given in PubChem BioAssay (NCATS).
Inconclusive results are not listed. The source made the active and inactive calls. Calls follow the shape of the dose curve; as a rule, active = well fitted curve in the direction sought with a large enough effect; inconclusive = small, poorly fitted or top-dose-only effect, or another doubt; inactive = no such curve, though single readings can be large; an effect the other way counts as inactive or inconclusive.

Experiments:
[1] = target: Nuclear receptor subfamily 1 group I member 2 (Homo sapiens) (UniProt O75469); experiment: Dual reporter qHTS for antagonist of Pregnane X Receptor (hPXR) against the NCATS DSHEA and TCM libraries: Luminescence Readout (AID 1920060);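 also: HepG2 cells carrying hPXR luciferase reporter stimulated with rifampicin at 2 µM; 0% is about no effect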
Chain of Nuclear receptor subfamily 1 group I member 2 (Homo sapiens) (O75469 whole entry, looked up): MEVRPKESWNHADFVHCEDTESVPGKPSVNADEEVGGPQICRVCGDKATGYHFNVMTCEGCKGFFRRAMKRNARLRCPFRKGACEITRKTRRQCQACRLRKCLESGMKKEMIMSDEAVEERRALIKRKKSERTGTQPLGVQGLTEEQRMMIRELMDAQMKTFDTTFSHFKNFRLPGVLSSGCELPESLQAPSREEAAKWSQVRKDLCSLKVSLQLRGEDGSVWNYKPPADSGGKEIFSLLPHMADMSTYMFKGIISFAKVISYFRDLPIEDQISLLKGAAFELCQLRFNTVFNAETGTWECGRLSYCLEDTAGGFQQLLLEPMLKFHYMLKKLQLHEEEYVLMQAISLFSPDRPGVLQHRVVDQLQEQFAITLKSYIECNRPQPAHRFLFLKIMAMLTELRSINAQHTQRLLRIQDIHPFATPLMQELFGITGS
In short: (§1)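 Antagonist mode: rifampicin 2 uM final co-added with compounds to hPXR-LucHepG2 cells for 24 h at 37C. Viability by CellTiter-Fluor, Ex/Em 405/540 nm, 1 h; reporter by ONE-Glo luminescence.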

[2] = Dual reporter qHTS for antagonist of Pregnane X Receptor (hPXR) against the NCATS DSHEA and TCM libraries: Fluorescence Readout (AID 1920061); also: 0% is about no effect
In short: as §1

[3] = qHTS profiling for inhibitors of Plasmodium falciparum proliferation (AID 504749);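 also: 0% = DMSO vehicle and full inhibition = artemisinin control; nearly all actives have a fitted effect of over 60% in size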; settings: P. falciparum in erythrocytes, SYBR Green DNA, 72 h, at 28.7 µM (top of the series)
In short: (§2)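 Parasite proliferation within erythrocytes, 72 h exposure. Endpoint: SYBR Green I fluorescence after overnight lysis at room temperature. Controls: 0.29 uM artemisinin, DMSO.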

[4] = test system: 3D7; experiment: as above; settings: P. falciparum in erythrocytes, SYBR Green DNA, 72 h; series mostly up to 28.7 µM
In short: as §2

[5] = test system: 7G8; experiment: as above; settings: P. falciparum in erythrocytes, SYBR Green DNA, 72 h; series mostly up to 28.7 µM
In short: as §2

[6] = test system: AA1029; experiment: as above; settings: P. falciparum in erythrocytes, SYBR Green DNA, 72 h; series mostly up to 28.7 µM
In short: as §2

[7] = test system: AS120; experiment: as above; settings: P. falciparum in erythrocytes, SYBR Green DNA, 72 h; series mostly up to 28.7 µM
In short: as §2

[8] = test system: ATS189; experiment: as above; settings: P. falciparum in erythrocytes, SYBR Green DNA, 72 h; series mostly up to 28.7 µM
In short: as §2

[9] = test system: ATS95; experiment: as above; settings: P. falciparum in erythrocytes, SYBR Green DNA, 72 h; series mostly up to 28.7 µM
In short: as §2

[10] = test system: C2A; experiment: as above; settings: P. falciparum in erythrocytes, SYBR Green DNA, 72 h; series mostly up to 28.7 µM
In short: as §2

[11] = test system: CP185; experiment: as above; settings: P. falciparum in erythrocytes, SYBR Green DNA, 72 h; series mostly up to 28.7 µM
In short: as §2

[12] = test system: CP191; experiment: as above; settings: P. falciparum in erythrocytes, SYBR Green DNA, 72 h; series mostly up to 28.7 µM
In short: as §2

[13] = test system: CP192; experiment: as above; settings: P. falciparum in erythrocytes, SYBR Green DNA, 72 h; series mostly up to 28.7 µM
In short: as §2

[14] = test system: CP194; experiment: as above; settings: P. falciparum in erythrocytes, SYBR Green DNA, 72 h; series mostly up to 28.7 µM
In short: as §2

[15] = test system: CP201; experiment: as above; settings: P. falciparum in erythrocytes, SYBR Green DNA, 72 h; series mostly up to 28.7 µM
In short: as §2

[16] = test system: CP203; experiment: as above; settings: P. falciparum in erythrocytes, SYBR Green DNA, 72 h; series mostly up to 28.7 µM
In short: as §2

[17] = test system: CP211; experiment: as above; settings: P. falciparum in erythrocytes, SYBR Green DNA, 72 h; series mostly up to 28.7 µM
In short: as §2

[18] = test system: CP215; experiment: as above; settings: P. falciparum in erythrocytes, SYBR Green DNA, 72 h; series mostly up to 28.7 µM
In short: as §2

[19] = test system: CP217; experiment: as above; settings: P. falciparum in erythrocytes, SYBR Green DNA, 72 h; series mostly up to 28.7 µM
In short: as §2

OC1C(O)C(O)C(O)C(O)C1O (stereo unspecified)
inactive: outcome [1] | outcome [2] | activity, negative = inhibition ([3]; parasite line A) 1.75% | activity, negative = inhibition ([3]; parasite line B) 14.4% | Potency [4] | Potency [5] | Potency [6] | Potency [7] | Potency [8] | Potency [9] | Potency [10] | Potency [11] | Potency [12] | Potency [13] | Potency [14] | Potency [15] | Potency [16] | Potency [17] | Potency [18] | Potency [19]

CCCCCCCC/C=C\CCCCCCCCN
inactive: activity, negative = inhibition ([3]; parasite line A) 9.32% | activity, negative = inhibition ([3]; parasite line B) 3.75% | Potency [4] | Potency [5] | Potency [6] | Potency [7] | Potency [8] | Potency [9] | Potency [10] | Potency [11] | Potency [12] | Potency [13] | Potency [14] | Potency [15] | Potency [16] | Potency [17] | Potency [18] | Potency [19]

CCN(CC)CCNC(=O)COc1ccc(OC)cc1
inactive: activity, negative = inhibition ([3]; parasite line A) 19.5% | activity, negative = inhibition ([3]; parasite line B) 3.1% | Potency [4] | Potency [5] | Potency [6] | Potency [7] | Potency [8] | Potency [9] | Potency [10] | Potency [11] | Potency [12] | Potency [13] | Potency [14] | Potency [15] | Potency [16] | Potency [17] | Potency [18] | Potency [19]

CC(=O)Oc1ccc(C)cc1
inactive: activity, negative = inhibition ([3]; parasite line A) 9.31% | activity, negative = inhibition ([3]; parasite line B) 10.5% | Potency [4] | Potency [5] | Potency [6] | Potency [7] | Potency [8] | Potency [9] | Potency [10] | Potency [11] | Potency [12] | Potency [13] | Potency [14] | Potency [15] | Potency [16] | Potency [17] | Potency [18] | Potency [19]

CCOc1cc(OCC)c(C(=O)CCC(=O)O)cc1OCC
inactive: activity, negative = inhibition ([3]; parasite line A) 5.68% | activity, negative = inhibition ([3]; parasite line B) 1.04% | Potency [4] | Potency [5] | Potency [6] | Potency [7] | Potency [8] | Potency [9] | Potency [10] | Potency [11] | Potency [12] | Potency [13] | Potency [14] | Potency [15] | Potency [16] | Potency [17] | Potency [18] | Potency [19]

CCCCCCCCCCCCSCCOCCO
inactive: activity, negative = inhibition ([3]; parasite line A) 9.57% | activity, negative = inhibition ([3]; parasite line B) 14.6% | Potency [4] | Potency [5] | Potency [6] | Potency [7] | Potency [8] | Potency [9] | Potency [10] | Potency [11] | Potency [12] | Potency [13] | Potency [14] | Potency [15] | Potency [16] | Potency [17] | Potency [18] | Potency [19]

CCN(CC)CCNC(=O)c1cc(Br)c(N)cc1OC
inactive: activity, negative = inhibition ([3]; parasite line A) 1.38% | activity, negative = inhibition ([3]; parasite line B) 3.74% | Potency [4] | Potency [5] | Potency [6] | Potency [7] | Potency [8] | Potency [9] | Potency [10] | Potency [11] | Potency [12] | Potency [13] | Potency [14] | Potency [15] | Potency [16] | Potency [17] | Potency [18] | Potency [19]

NCCNC(=O)c1ccc(Cl)cn1
inactive: activity, negative = inhibition ([3]; parasite line A) -3.24% | activity, negative = inhibition ([3]; parasite line B) -5.67% | Potency [4] | Potency [5] | Potency [6] | Potency [7] | Potency [8] | Potency [9] | Potency [10] | Potency [11] | Potency [12] | Potency [13] | Potency [14] | Potency [15] | Potency [16] | Potency [17] | Potency [18] | Potency [19]

Cc1c[nH]c2ccccc12
inactive: activity, negative = inhibition ([3]; parasite line A) -2.76% | activity, negative = inhibition ([3]; parasite line B) 2.47% | Potency [4] | Potency [5] | Potency [6] | Potency [7] | Potency [8] | Potency [9] | Potency [10] | Potency [11] | Potency [12] | Potency [13] | Potency [14] | Potency [15] | Potency [16] | Potency [17] | Potency [18] | Potency [19]

CC(=O)Nc1ccc(OCC(O)CNC(C)C)cc1 (stereo unspecified)
inactive: activity, negative = inhibition ([3]; parasite line A) 13.4% | activity, negative = inhibition ([3]; parasite line B) 11.8% | Potency [4] | Potency [5] | Potency [6] | Potency [7] | Potency [8] | Potency [9] | Potency [10] | Potency [11] | Potency [12] | Potency [13] | Potency [14] | Potency [15] | Potency [16] | Potency [17] | Potency [18] | Potency [19]

O=C(O)P(=O)(O)O
inactive: activity, negative = inhibition ([3]; parasite line A) 3.96% | activity, negative = inhibition ([3]; parasite line B) -2.94% | Potency [4] | Potency [5] | Potency [6] | Potency [7] | Potency [8] | Potency [9] | Potency [10] | Potency [11] | Potency [12] | Potency [13] | Potency [14] | Potency [15] | Potency [16] | Potency [17] | Potency [18] | Potency [19]

FC1(F)C(F)(F)C(F)(F)C2(F)C(F)(F)C(F)(F)C(F)(F)C(F)(F)C2(F)C1(F)F (stereo unspecified)
inactive: activity, negative = inhibition ([3]; parasite line A) 5.48% | activity, negative = inhibition ([3]; parasite line B) 12.9% | Potency [4] | Potency [5] | Potency [6] | Potency [7] | Potency [8] | Potency [9] | Potency [10] | Potency [11] | Potency [12] | Potency [13] | Potency [14] | Potency [15] | Potency [16] | Potency [17] | Potency [18] | Potency [19]

C[C@@H](O)[C@H]1C(=O)N2C(C(=O)O)=C(S[C@@H]3CN[C@H](CNS(N)(=O)=O)C3)[C@H](C)[C@H]12
inactive: activity, negative = inhibition ([3]; parasite line A) 0.841% | activity, negative = inhibition ([3]; parasite line B) 3.74% | Potency [4] | Potency [5] | Potency [6] | Potency [7] | Potency [8] | Potency [9] | Potency [10] | Potency [11] | Potency [12] | Potency [13] | Potency [14] | Potency [15] | Potency [16] | Potency [17] | Potency [18] | Potency [19]
